Results: PubChem BioAssay
Activity calls are given as the source filed them.

How the values were obtained:
[1] = system: Wnt5a (protein binding on small-molecule microarray); test: small molecules binding Wnt5a protein – biophysical, small-molecule microarray, 635/667 nm fluorescence, primary screen (AID 1142); settings: 635 nm fluorescence, higher = more signal;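 also: fluorescence read at 667 nm with signal to noise per printed feature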
[2] = ATP-based viability of Huh7 replicon cells – cell-based, CellTiter-Glo luminescence, basal, 48 h, cytotoxicity control for HCV replication inhibitor project, primary screen (AID 1143); settings: higher = more signal, called active from +8 up or from −8 down;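 also: Huh7 hepatoma cells carrying a hepatitis C replication reporter with no stimulus; test concentration not given here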
[3] = basal CRE-LacZ reporter activity in PC12 – cell-based, unstimulated, primary screen (AID 1145); settings: no forskolin, luminescence, 4.5 h, higher = more signal, called active from +8 up or from −8 down
[4] = forskolin-driven CRE-LacZ activity in PC12 – cell-based, CRE-LacZ reporter, forskolin-stimulated, primary screen (AID 1146); settings: luminescence, 4.5 h, higher = more signal, called active from +8 up or from −8 down;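 also: PC12 cells with 6xCRE LacZ reporter stimulated by forskolin 10 µM; beta-galactosidase reporter signal reflecting CREB driven transcription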
[5] = target: Streptavidin (Streptomyces avidinii) (UniProt P22629); test: compounds binding control protein streptavidin – biophysical, small-molecule microarray, 635/667 nm fluorescence, artefact control for SMM compound annotation, primary screen (AID 1147); settings: higher = more signal;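 also: signal reflects streptavidin binding to arrayed compounds as a control protein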
Streptavidin (Streptomyces avidinii), sequence (P22629 whole entry, looked up): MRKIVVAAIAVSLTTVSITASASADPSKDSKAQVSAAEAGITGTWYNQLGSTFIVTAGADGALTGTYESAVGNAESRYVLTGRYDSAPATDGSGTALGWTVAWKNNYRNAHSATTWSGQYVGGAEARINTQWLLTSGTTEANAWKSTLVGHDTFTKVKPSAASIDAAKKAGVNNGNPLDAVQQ

[6] = probe aInhba binding on compound microarray – biochemical, small-molecule microarray, 635/667 nm fluorescence, primary screen (AID 1148); settings: higher = more signal;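 also: score merges 667nm spot fluorescence with signal-to-noise for antibody binding to printed compounds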
[7] = target: Torsin-1A (Homo sapiens) (UniProt O14656); test: TOR1A wild-type binding on microarray – cell lysate, small-molecule microarray, lysate, 635/667 nm, primary screen (AID 1149); settings: COS7 hTOR1A-WT lysate, 635 nm fluorescence, higher = more signal
Torsin-1A (Homo sapiens), sequence (O14656 whole entry, looked up): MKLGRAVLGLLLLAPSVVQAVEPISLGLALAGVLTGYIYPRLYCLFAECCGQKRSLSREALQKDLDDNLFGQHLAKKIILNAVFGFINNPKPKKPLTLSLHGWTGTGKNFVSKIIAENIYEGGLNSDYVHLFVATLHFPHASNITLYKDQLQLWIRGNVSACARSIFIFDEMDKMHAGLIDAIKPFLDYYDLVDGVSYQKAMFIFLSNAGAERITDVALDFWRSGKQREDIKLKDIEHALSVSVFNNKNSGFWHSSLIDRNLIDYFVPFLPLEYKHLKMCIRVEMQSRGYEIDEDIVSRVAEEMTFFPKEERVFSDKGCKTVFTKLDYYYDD

[8] = target: Torsin-1A (Homo sapiens) (UniProt O14656); test: torsin A mutant lysate binding on microarrays – cell lysate, small-molecule microarray, COS7 lysate, 635/667 nm fluorescence, primary screen (AID 1150); settings: COS7 hTOR1A mutant lysate, 635 nm fluorescence, higher = more signal;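 also: score pools 667 nm emission and signal to noise measuring lysate protein binding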
[9] = system: Sonic hedgehog protein (Shh); test: Sonic hedgehog microarray binding compounds – biochemical, small-molecule microarray, 635/667 nm fluorescence, primary screen (AID 1151); settings: 635 nm fluorescence, higher = more signal;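 also: Shh protein binding to compounds spotted on small-molecule microarray slides; score combines spot fluorescence intensity with signal-to-noise across triplicate slides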
[10] = optical density shifts of acrAB sulA E. coli – strain DRC41, OD650, 48 h, E. coli filamentation inducer project, primary screen (AID 1152); settings: higher = more signal, called active from +8 up or from −8 down;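 also: E. coli MC1000 strain DRC41 lacking acrAB efflux pump and sulA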
[11] = probe aLefty1 binding on compound microarray – biochemical, small-molecule microarray, 635/667 nm fluorescence, primary screen (AID 1153); settings: higher = more signal;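 also: score merges spot fluorescence with signal-to-noise ratio from the scanned slide images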
[12] = plasmodial surface anion channel blockers, osmotic lysis – cell-based, P. falciparum Indochina, OD700, 1 h, primary screen (AID 1154); settings: P. falciparum Indochina infected RBC osmotic lysis, higher = more signal, called active from +8 up or from −8 down
[13] = plasmodial surface anion channel blockers, osmotic lysis – cell-based, P. falciparum Indochina, OD700, 2 h, primary screen (AID 1155);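 also: lysis reports solute entry through the parasite surface anion channel PSAC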; settings: P. falciparum Indochina infected erythrocytes, higher = more signal, called active from +8 up or from −8 down
[14] = changes in parasitized red cell lysis, either direction – P. falciparum Indochina, OD700, 3 h, PSAC antagonist project, primary screen (AID 1156); settings: P. falciparum-infected erythrocytes, osmotic lysis, higher = more signal, called active from +8 up or from −8 down
[15] = plasmodial surface anion channel blockers, osmotic lysis – cell-based, P. falciparum Indochina, OD700, 18 h, primary screen (AID 1157); settings: P. falciparum Indochina infected erythrocytes, osmotic lysis OD700, 18 h; higher = more signal, called active from +8 up or from −8 down
[16] = S6 kinase pathway phospho-S6 level changes – cell-based, A549, cytoblot, luminescence, serum-stimulated, primary screen (AID 1158); settings: 5 h, higher = more signal;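 also: serum-stimulated A549 lung adenocarcinoma cells; signal is phosphorylated S6 detected by cytoblot immunostaining with HRP secondary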
[17] = target: NADPH oxidase 2 (Homo sapiens) (UniProt P04839); test: compounds shifting NOX2 Amplex Red fluorescence – cell-based, HEK293-NOX2, PMA-stimulated, NOX inhibitor project, primary screen (AID 1159); settings: 45 min, higher = more signal, called active from +8 up or from −8 down; also: test concentration not given here
NADPH oxidase 2 (Homo sapiens), sequence (P04839 whole entry, looked up): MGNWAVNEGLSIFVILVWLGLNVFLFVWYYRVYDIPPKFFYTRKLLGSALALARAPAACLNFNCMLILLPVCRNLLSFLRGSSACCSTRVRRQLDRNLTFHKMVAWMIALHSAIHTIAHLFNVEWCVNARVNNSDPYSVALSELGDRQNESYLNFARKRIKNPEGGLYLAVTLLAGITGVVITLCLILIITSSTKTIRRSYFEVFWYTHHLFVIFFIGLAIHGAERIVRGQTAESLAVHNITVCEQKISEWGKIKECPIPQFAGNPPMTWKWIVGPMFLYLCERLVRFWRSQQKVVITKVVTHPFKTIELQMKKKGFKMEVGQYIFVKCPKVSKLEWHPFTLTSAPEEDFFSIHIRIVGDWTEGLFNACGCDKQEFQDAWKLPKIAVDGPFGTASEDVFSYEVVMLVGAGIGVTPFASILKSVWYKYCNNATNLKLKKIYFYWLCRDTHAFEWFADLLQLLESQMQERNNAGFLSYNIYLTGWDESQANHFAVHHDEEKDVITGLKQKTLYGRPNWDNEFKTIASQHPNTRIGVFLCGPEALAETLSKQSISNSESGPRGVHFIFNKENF

[18] = target: NADPH oxidase 4 (Homo sapiens) (UniProt Q9NPH5); test: compounds shifting NOX4 Amplex Red fluorescence – cell-based, HEK293-NOX4, tetracycline-induced, NOX inhibitor project, primary screen (AID 1160); settings: HEK293-NOX4, Amplex Red H2O2 fluorescence, 45 min; higher = more signal, called active from +8 up or from −8 down
NADPH oxidase 4 (Homo sapiens), sequence (Q9NPH5 whole entry, looked up): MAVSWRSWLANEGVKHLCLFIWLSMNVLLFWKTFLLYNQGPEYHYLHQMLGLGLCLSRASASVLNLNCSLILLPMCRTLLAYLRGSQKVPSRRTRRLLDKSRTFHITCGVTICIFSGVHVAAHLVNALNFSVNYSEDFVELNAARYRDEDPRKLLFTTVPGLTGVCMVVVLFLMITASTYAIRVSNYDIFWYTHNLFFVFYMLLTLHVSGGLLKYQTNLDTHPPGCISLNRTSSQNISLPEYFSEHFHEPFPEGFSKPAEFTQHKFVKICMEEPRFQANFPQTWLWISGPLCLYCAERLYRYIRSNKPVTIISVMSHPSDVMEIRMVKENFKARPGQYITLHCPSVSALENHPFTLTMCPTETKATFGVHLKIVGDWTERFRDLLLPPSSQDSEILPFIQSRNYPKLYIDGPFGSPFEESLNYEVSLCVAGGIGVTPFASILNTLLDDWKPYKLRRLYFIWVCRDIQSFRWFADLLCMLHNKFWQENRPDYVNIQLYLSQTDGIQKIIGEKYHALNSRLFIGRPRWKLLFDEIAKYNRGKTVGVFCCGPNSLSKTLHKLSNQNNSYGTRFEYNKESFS

[19] = target: NADPH oxidase 5 (Homo sapiens) (UniProt Q96PH1); test: compounds shifting NOX5 Amplex Red fluorescence – cell-based, HEK293-NOX5, NOX inhibitor project, primary screen (AID 1161); settings: HEK293-NOX5, ionomycin, 45 min, higher = more signal
NADPH oxidase 5 (Homo sapiens), sequence (Q96PH1 whole entry, looked up): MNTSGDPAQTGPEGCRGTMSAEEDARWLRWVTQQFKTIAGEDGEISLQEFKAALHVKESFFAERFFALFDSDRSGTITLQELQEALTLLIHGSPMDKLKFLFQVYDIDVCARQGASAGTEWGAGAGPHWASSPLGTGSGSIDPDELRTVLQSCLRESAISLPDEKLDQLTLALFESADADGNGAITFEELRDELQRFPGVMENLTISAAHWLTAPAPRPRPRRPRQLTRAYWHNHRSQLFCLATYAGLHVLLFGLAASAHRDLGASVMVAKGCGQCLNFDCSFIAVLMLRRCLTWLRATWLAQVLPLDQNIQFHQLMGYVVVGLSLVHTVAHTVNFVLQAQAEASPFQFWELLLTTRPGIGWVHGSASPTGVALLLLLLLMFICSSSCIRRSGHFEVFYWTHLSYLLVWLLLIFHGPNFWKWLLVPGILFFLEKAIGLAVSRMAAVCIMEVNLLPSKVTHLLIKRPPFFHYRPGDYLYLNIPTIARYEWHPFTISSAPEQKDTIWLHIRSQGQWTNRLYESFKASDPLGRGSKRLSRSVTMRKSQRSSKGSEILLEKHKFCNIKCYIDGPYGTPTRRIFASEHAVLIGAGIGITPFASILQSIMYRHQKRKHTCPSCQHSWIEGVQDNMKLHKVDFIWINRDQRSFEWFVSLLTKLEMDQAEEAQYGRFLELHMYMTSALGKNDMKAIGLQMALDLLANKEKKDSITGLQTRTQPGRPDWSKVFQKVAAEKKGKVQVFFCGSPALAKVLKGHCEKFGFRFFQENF

Row | Structure (SMILES) | composite z-score [1] | z-score [2] | z-score [3] | z-score [4] | composite z-score [5] | composite z-score [6] | composite z-score [7] | composite z-score [8] | composite z-score [9] | z-score [10] | composite z-score [11] | z-score [12] | z-score [13] | z-score [14] | z-score [15] | z-score [16] | z-score [17] | z-score [18] | z-score [19]
1 | O=C1c2ccccc2[C@](Cc2ccccc2I)(C(=O)NCC(F)(F)F)[C@H](c2ccc(CO)cc2)N1Cc1ccccc1C(F)(F)F | 0.12 | -0.254 (inactive) | -0.438 (inactive) | -0.112 (inactive) | 0.59 | -0.268 | 0.305 | 0.245 | 0.137 | 1.37 (inactive) | -0.597 | 2.78 (inactive) | 0.55 (inactive) | 0.564 (inactive) | 0.449 (inactive) | 0.179 | 1.27 (inactive) | 0.605 (inactive) | 2.32
2 | Cc1ccc(N2C(=O)c3ccccc3[C@](C)(C(=O)O)[C@@H]2c2ccc(CO)cc2)nc1 | -0.56 | -0.718 (inactive) | -0.852 (inactive) | -0.942 (inactive) | -0.519 | -0.267 | 1.11 | -0.144 | -0.751 | 1.47 (inactive) | -0.147 | 0.703 (inactive) | -0.228 (inactive) | -0.0241 (inactive) | -0.211 (inactive) | 0.283 | 0.775 (inactive) | -0.975 (inactive) | -0.457
3 | CO[C@H]1O[C@H](CO)[C@@H](OC(=O)Nc2ccc(Oc3ccccc3)cc2)[C@H](OC(=O)Nc2ccccc2-c2ccccc2)[C@H]1OC(=O)Nc1ccccc1-c1ccccc1 | 0.595 | -6.08 (inactive) | -0.0017 (inactive) | -1.31 (inactive) | 1.25 | 0.268 | 0.445 | 0.517 | 1.24 | 1.38 (inactive) | 0.371 | 2.14 (inactive) | 0.647 (inactive) | 0.55 (inactive) | -1.37 (inactive) | -0.151 | 1.95 (inactive) | -0.7 (inactive) | 0.176
4 | C=CC[C@]1(C(N)=O)N=C(c2ccc(OCCCO)cc2)O[C@H]1c1ccccc1CN=[N+]=[N-] | 0.151 | -4.28 (inactive) | 1.54 (inactive) | -1.31 (inactive) | 1.42 | -0.0093 | 1.69 | 0.96 | -0.373 | 2.19 (inactive) | -0.007 | 23.9 (active) | 6.58 (inactive) | -0.294 (inactive) | 0.837 (inactive) | 1.73 | -2.02 (inactive) | -0.202 (inactive) | 0.568
5 | O=C1O[C@@H](c2ccccc2)[C@@H](c2ccccc2)N2[C@@H](c3ccc(O)cc3)[C@]3(C(=O)Nc4ccc(C#CC5(O)CCCCCC5)cc43)[C@@H](C(=O)Nc3nc4ccccc4s3)[C@H]12 | 0.285 | -2.23 (inactive) | 0.204 (inactive) | -0.908 (inactive) | 1.99 | -0.438 | 0.752 | 0.757 | 0.741 | 1.74 (inactive) | 0.271 | 0.733 (inactive) | -0.232 (inactive) | 0.445 (inactive) | -0.713 (inactive) | 1.16 | 1.62 (inactive) | -1.27 (inactive) | 1.96
6 | Cc1ccc(S[C@]2(C(=O)NCCCN(C)C)CC(=O)N(C3CCCCC3)[C@@H]2c2ccc(CO)cc2I)cc1 | -0.056 | -6.58 (inactive) | -0.0243 (inactive) | 1.42 (inactive) | -0.806 | -0.128 | 0.0029 | 0.0812 | 0.0709 | 1.16 (inactive) | 0.0919 | 14 (active) | 1.35 (inactive) | 1.39 (inactive) | -1.07 (inactive) | 1.72 | -4.81 (inactive) | -1.42 (inactive) | 0.549
7 | C=CCc1cccc([C@@H]2[C@@H](C)CC[C@H]3C(=O)N4[C@H](c5cccc(CC=C)c5)[C@@H](C)CC[C@H]4C(=O)N23)c1 | 0.205 | -3.75 (inactive) | 3.64 (inactive) | -0.353 (inactive) | 0.898 | 0.0968 | 0.392 | 0.203 | 0.946 | 0.0258 (inactive) | 0.142 | 5.32 (inactive) | 1.46 (inactive) | 2.14 (inactive) | 0.738 (inactive) | -0.0433 | -0.23 (inactive) | -0.0735 (inactive) | -1.48
8 | CN(C)C(=O)[C@@]1(Cc2ccccc2N=[N+]=[N-])N=C(c2ccc(OCCCO)cc2)O[C@H]1c1ccccc1CN=[N+]=[N-] | 0.549 | -3.09 (inactive) | 1.65 (inactive) | -1.39 (inactive) | 1.41 | 0.372 | 0.477 | 1.24 | 0.397 | 1.04 (inactive) | 0.635 | 17.8 (active) | 2.5 (inactive) | 2.73 (inactive) | -0.682 (inactive) | 1.01 | -1.52 (inactive) | 1.06 (inactive) | 0.474
9 | O=C1O[C@@H](c2ccccc2)[C@@H](c2ccccc2)N2[C@@H](c3ccccc3OCCO)[C@]3(C(=O)Nc4ccc(C#CC5=CCCCC5)cc43)[C@@H](C(=O)O)[C@H]12 | 0.26 | -4.37 (inactive) | 0.245 (inactive) | 13.7 (active) | 0.841 | -0.0006 | 0.13 | 0.261 | 0.195 | 1.72 (inactive) | 0.19 | -1.69 (inactive) | -2.47 (inactive) | -13.4 (active) | -2.89 (inactive) | 0.661 | 2.26 (inactive) | -2.11 (inactive) | -2.75
10 | COc1cc([C@@H]2N[C@H](C(=O)O)Cc3c2[nH]c2ccccc32)cc(OC)c1OC | 0.102 | -1.81 (inactive) | 0.108 (inactive) | -1.69 (inactive) | 0.0855 | -0.0102 | 0.257 | 0.285 | 0.342 | 0.441 (inactive) | -0.324 | 0.604 (inactive) | 0.321 (inactive) | 0.665 (inactive) | 0.198 (inactive) | 0.172 | 2.14 (inactive) | -0.0815 (inactive) | -1.1
11 | COc1ccc(CCNC(=O)[C@@]2(c3ccc([N+](=O)[O-])cc3)CC(=O)N(C(C)C)[C@@H]2c2ccc(CO)cc2)cc1 | -0.326 | -3.13 (inactive) | 0.0909 (inactive) | -1.25 (inactive) | -0.698 | -0.255 | -1.09 | -0.87 | -0.775 | 1.6 (inactive) | -0.0353 | 4.07 (inactive) | 0.208 (inactive) | 1.44 (inactive) | 0.621 (inactive) | 0.54 | 0.891 (inactive) | 0.433 (inactive) | 0.24
12 | COc1ccc([Si](C)(C)[C@H]2[C@H](CC(=O)N3Cc4ccccc4C[C@H]3CO)O[C@@]3(C(=O)N(Cc4cccc(N5CCOC5=O)c4)c4ccccc43)[C@@H]2C)cc1 | 0.341 | -3.32 (inactive) | 5.51 (inactive) | -1.25 (inactive) | 0.0303 | 0.0086 | 0.287 | 0.383 | 1.37 | 0.666 (inactive) | -0.012 | 4.02 (inactive) | 1.09 (inactive) | 0.739 (inactive) | 0.771 (inactive) | 2.73 | -1.14 (inactive) | 0.916 (inactive) | -1.09
